Composite z-score and z-score data for five compounds are collected here from PubChem BioAssay.

A short description of test [1]: small molecules captured by biotinylated probe aFSTL3 – biochemical, small-molecule microarray, fluorescence 635/667, stem cell growth factor project, primary screen (AID 1064).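 Note: measures binding of the biotinylated anti-FSTL3 antibody to printed compounds.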 The conditions noted are these: higher = more signal.
Test [2] can be described thus: binders from COS7 lysate, DM2A8 probe, primary screen, torsin A project, cell lysate, small-molecule microarray, fluorescence 635/667 (AID 1065). Conditions: higher = more signal, COS7 lysate expressing mutant human TOR1A.
Test [3] in a line: small molecules captured by biotinylated probe aFGF2 – biochemical, small-molecule microarray, fluorescence 635/667, stem cell growth factor project, primary screen (AID 1067).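 Note: measures binding of biotinylated aFGF2 protein to printed compounds on slides; z-score merges feature fluorescence and signal-to-noise across triplicate slides.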 The conditions noted are these: higher = more signal.
Test [4] in a line: small molecules captured by biotinylated probe aFGF10 – biochemical, small-molecule microarray, fluorescence 635/667, stem cell growth factor project, primary screen (AID 1071).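 Note: score merges 667 nm spot intensity and signal to noise from triplicate slides.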 The conditions noted are these: higher = more signal.
In test [5] the target is Neurogenic locus notch homolog protein 2 (Homo sapiens) (UniProt Q04721). Description: small molecules binding Notch2 protein – biochemical, small-molecule microarray, 635 nm fluorescence, stem cell growth factors, primary screen (AID 1073). The conditions noted are these: higher = more signal.
Test [6] has as its target Pro-neuregulin-1, membrane-bound isoform (Homo sapiens) (UniProt Q02297). Description: small molecules binding neuregulin-1 protein – biochemical, small-molecule microarray, fluorescence 635/667, psychiatric disease protein project, primary screen (AID 1075).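 Note: score combines 667 nm spot fluorescence with signal to noise.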 Conditions: NRG1 binding, 635 nm fluorescence, higher = more signal.
Test [7] deals with Neuregulin-1 EGF-like domain. Description: small molecules binding NRG1 EGF domain – biochemical, small-molecule microarray, 635 nm fluorescence, primary screen (AID 1081).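 Note: binding of the protein to compounds printed on small-molecule microarray slides.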 Conditions: higher = more signal.
Test [8] can be described thus: FRG1 expression reporter modulators in myotubes – cell-based, C2C12 myotubes, firefly/Renilla luciferase, luminescence, FRG1 inhibition for FSHD, primary screen (AID 1084). Conditions: FRG1 promoter luciferase, higher = more signal, called active from +8 up or from −8 down.
A short description of test [9]: small molecules captured by biotinylated probe aFST – biochemical, small-molecule microarray, fluorescence 635/667, stem cell growth factor project, primary screen (AID 1086).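 Note: score merges 667 nm fluorescence with signal-to-noise of each printed compound spot.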 The conditions noted are these: higher = more signal.
Test [10] can be described thus: binders of probe aHhip on microarray, primary screen, stem cell growth factor project, biochemical, small-molecule microarray, fluorescence 635/667 (AID 1087).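 Note: score merges spot fluorescence at 667nm with spot signal to noise ratio.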 Conditions: higher = more signal.
Test [11] has as its system PRMT1 (protein arginine N-methyltransferase 1). Description: small molecules binding arginine methyltransferase PRMT1 – biochemical, small-molecule microarray, 635 nm fluorescence, primary screen (AID 1088).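 Note: binding of Prmt1 protein to compounds spotted on small-molecule microarray slides.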 The conditions noted are these: higher = more signal.
Test [12] in a line: growth effects on S. cerevisiae YJM789 – YJM789 clinical isolate, OD600, 24 h, basal, primary screen (AID 1089).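 Note: growth of clinical yeast isolate S. cerevisiae YJM 789 seeded 1000 cells per well; test concentration not given here.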 Conditions: higher = more signal, called active from +8 up or from −8 down.
Test [13] can be described thus: S. pombe growth modifiers, basal conditions – strain 972, OD600, 24 h, no modulator, primary screen (AID 1090).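 Note: basal condition with compound alone and no growth modifier present; test concentration not given here.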 Conditions: S. pombe 972 growth, higher = more signal, called active from +8 up or from −8 down.
Test [14] in a line: budding yeast growth modifiers under rapamycin – strain BY4716, OD600, 96 h, primary screen (AID 1091). Note: test concentration not given here. The conditions noted are these: S. cerevisiae BY4716 + rapamycin, higher = more signal, called active from +8 up or from −8 down.
The target in test [15] is Torsin-1A-interacting protein 2 (Homo sapiens) (UniProt Q8NFQ8). Description: small molecules binding lysate-expressed LULL1 – cell lysate, human LULL1 lysate, 635/667 nm fluorescence, primary screen (AID 1092).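 Note: probe is lysate of COS7 cells overexpressing human LULL1; score merges per-feature 667 nm fluorescence with signal-to-noise.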 The conditions noted are these: small-molecule microarray, hLULL1 lysate binding, 635 nm fluorescence; higher = more signal.
A short description of test [16]: optical density change of DRC41 E. coli – strain DRC41, OD650, 24 h, E. coli filamentation project, primary screen (AID 1093).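 Note: MC1000 strain lacking acrAB efflux and sulA so SOS filamentation is blocked; test concentration not given here.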 The conditions noted are these: E. coli DRC41 growth, higher = more signal, called active from +8 up or from −8 down.
Test [17] can be described thus: probe aLefty2 binding to arrayed compounds – biochemical, biotinylated probe, 635/667 nm fluorescence, primary screen (AID 1094).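 Note: score merges spot fluorescence near 667 nm with spot signal-to-noise ratio.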 Conditions: small-molecule microarray, higher = more signal.
The test system of test [18] is Noggin (protein binding on small-molecule microarray). The experiment in a line: small molecules binding Noggin protein – biochemical, 635/667 nm fluorescence, primary screen (AID 1095).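 Note: score merges 667 nm feature fluorescence with signal to noise over triplicate slides.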 Conditions: 635 nm fluorescence, higher = more signal.
Test [19] concerns the target Neurogenic locus notch homolog protein 3 (Homo sapiens) (UniProt Q9UM47). Description: small molecules binding NOTCH3 protein – biochemical, 635/667 nm fluorescence, primary screen (AID 1096). The conditions noted are these: small-molecule microarray, 635 nm fluorescence, higher = more signal.
Test [20] in a line: probe aEGFR binding to arrayed compounds – biochemical, biotinylated probe, 635/667 nm fluorescence, primary screen (AID 1097).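 Note: probe is a biotinylated anti-EGFR antibody binding compounds printed on slides; score combines fluorescence near 667 nm and signal to noise of each spot.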 Conditions: small-molecule microarray, higher = more signal.

Calls of active or inactive are those of the source.

Sequence of Neurogenic locus notch homolog protein 3 (Homo sapiens) (Q9UM47 whole entry, looked up): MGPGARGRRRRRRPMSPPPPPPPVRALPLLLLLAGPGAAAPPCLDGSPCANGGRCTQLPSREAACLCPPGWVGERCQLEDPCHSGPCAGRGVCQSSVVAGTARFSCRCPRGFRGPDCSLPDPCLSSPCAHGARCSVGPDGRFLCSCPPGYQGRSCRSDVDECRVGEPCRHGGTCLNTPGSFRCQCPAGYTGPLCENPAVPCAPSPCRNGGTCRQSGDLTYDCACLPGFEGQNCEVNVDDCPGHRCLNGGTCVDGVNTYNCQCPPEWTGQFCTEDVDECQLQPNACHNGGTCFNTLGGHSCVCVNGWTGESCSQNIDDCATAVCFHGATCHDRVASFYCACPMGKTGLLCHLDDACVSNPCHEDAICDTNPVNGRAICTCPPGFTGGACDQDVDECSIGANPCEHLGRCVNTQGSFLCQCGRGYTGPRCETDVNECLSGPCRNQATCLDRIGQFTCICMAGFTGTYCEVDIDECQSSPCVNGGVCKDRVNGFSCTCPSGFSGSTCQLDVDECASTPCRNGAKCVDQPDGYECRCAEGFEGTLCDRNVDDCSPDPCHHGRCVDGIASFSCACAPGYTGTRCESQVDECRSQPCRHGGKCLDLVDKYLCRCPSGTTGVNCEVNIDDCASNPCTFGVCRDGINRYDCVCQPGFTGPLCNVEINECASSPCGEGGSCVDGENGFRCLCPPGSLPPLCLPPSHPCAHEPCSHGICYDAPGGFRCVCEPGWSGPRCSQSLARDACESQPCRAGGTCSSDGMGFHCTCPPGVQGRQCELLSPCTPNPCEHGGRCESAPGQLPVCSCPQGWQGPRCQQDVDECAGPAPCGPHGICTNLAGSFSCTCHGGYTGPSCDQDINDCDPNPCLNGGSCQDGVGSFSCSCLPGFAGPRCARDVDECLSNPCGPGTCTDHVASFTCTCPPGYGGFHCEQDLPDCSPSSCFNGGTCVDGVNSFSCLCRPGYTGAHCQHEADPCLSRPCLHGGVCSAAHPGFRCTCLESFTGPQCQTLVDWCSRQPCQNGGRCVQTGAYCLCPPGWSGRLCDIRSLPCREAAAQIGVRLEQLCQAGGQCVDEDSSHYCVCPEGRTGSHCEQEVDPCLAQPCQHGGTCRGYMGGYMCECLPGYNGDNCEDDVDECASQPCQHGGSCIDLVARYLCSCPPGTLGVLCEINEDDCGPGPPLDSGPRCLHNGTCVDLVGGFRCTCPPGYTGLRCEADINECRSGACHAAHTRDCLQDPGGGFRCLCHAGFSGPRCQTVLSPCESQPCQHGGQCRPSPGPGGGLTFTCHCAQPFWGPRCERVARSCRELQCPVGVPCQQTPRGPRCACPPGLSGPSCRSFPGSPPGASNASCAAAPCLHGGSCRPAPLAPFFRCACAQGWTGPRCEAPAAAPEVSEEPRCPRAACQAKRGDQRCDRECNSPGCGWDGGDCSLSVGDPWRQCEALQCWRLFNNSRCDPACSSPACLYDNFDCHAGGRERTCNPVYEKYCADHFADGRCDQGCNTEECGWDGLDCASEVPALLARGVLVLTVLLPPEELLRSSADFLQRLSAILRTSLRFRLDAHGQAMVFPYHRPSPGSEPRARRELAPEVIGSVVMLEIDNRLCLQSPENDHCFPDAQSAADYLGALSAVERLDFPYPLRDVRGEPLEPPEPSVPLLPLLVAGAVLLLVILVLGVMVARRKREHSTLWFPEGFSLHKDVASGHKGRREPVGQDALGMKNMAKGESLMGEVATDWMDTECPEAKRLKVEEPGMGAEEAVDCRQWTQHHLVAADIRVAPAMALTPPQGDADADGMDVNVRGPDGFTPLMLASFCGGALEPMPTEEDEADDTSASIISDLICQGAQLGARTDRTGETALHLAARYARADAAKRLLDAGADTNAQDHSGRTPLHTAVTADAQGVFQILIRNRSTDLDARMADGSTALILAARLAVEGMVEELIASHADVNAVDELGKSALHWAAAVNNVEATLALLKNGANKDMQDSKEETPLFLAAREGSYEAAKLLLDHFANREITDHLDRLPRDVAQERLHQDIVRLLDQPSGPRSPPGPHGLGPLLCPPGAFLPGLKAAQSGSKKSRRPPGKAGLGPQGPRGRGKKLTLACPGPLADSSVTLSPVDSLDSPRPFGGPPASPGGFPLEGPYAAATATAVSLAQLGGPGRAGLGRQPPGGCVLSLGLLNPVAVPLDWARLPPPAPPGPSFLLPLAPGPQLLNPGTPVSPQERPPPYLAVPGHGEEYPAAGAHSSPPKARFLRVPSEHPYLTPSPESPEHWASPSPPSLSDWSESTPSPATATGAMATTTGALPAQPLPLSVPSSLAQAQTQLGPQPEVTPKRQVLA
Sequence of Pro-neuregulin-1, membrane-bound isoform (Homo sapiens) (Q02297 whole entry, looked up, the tested form may be a part, canonical isoform): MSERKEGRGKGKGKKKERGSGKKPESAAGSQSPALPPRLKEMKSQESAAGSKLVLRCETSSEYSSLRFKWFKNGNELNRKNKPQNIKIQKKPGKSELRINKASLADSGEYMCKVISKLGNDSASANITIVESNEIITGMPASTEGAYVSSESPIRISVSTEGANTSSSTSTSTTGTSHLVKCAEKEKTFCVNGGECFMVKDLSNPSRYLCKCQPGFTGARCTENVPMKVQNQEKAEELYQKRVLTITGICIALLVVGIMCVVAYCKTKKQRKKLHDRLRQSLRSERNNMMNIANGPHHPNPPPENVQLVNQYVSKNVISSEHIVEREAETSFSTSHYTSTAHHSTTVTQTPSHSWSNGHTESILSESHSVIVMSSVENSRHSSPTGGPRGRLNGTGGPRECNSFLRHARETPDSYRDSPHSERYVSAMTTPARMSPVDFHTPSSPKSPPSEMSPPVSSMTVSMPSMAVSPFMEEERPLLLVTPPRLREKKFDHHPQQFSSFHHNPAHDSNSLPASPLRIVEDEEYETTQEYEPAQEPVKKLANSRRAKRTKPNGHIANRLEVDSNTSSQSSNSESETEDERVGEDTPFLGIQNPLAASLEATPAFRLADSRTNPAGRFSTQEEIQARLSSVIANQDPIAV
Sequence of Torsin-1A-interacting protein 2 (Homo sapiens) (Q8NFQ8 whole entry, looked up): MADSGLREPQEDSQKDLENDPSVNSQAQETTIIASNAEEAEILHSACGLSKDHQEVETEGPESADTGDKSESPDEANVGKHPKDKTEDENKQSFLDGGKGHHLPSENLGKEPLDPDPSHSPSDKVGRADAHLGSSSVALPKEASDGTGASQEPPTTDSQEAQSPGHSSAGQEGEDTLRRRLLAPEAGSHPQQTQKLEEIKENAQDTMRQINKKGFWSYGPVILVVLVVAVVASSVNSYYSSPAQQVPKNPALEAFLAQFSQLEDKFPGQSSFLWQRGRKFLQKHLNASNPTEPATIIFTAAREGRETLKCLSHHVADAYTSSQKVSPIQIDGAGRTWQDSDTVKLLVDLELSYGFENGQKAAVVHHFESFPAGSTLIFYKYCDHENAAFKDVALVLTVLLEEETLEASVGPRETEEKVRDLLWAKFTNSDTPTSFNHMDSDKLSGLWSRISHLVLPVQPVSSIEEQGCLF

`C[C@]12CCC3c4ccc(OCC5CO5)cc4CCC3C1CC[C@@H]2O` (stereo not given in full): the composite z-score is 0.157 in [1]; 0.258 in test [2]; -0.0415 in [3]; 0.381 in [4]; 1.04 in test [5]; 0.703 in test [6]. Also, the composite z-score in [7] was 1.07; in test [9], 0.473; in test [10], -0.0994; in test [11], 0.205; in [15], 2.11; in test [17] it was 0.124. In addition, the values for the composite z-score in test [18], in [19] and in [20] were 0.0768, 0.162 and 0.0025, respectively. For the same compound, the z-score in test [8] was 1.05 (inactive); in [12] it was 0.199 (inactive); in test [13], -4.77 (inactive); in test [14], -0.494 (inactive); in test [16], 0.392 (inactive).

Regarding `CC(C)=CCCC(C)=CCON=C1C[C@@H](O)[C@@H](O)[C@@H]2[C@@H]3C(=O)N(Cc4ccc5c(c4)OCO5)C(=O)[C@@H]3CC[C@@H]12`, the composite z-score in test [1] is -0.316; in [2], -0.777; in test [3], -0.241; in test [4], 0.31; in test [5], 0.397; in [6] it was 0.364. Moreover, the composite z-score is 0.974 in test [7]; 0.396 in [9]; -0.0618 in [10]; 1.54 in test [11]; 2.06 in [15]; 0.0478 in [17]. Also, the composite z-score in test [18] is 0.837; in [19], 0.983; in test [20] it was -0.0432. Also, the z-score was 0.397 (inactive) in test [8]; 0.0718 (inactive) in test [12]; 1.03 (inactive) in [13]; -0.864 (inactive) in [14]; 0.813 (inactive) in test [16].

For `CCN1C(=O)[C@H]2[C@H]3[C@H](O)[C@H](O)CC(=NOC[C@@H](O)[C@H]4O[C@@H]5OC(C)(C)O[C@@H]5[C@H]4O)[C@@H]3CC[C@H]2C1=O`, the composite z-score in test [1] was -0.635; in test [2] it was -0.112; in test [3] it was -0.173; in test [4], 0.242; in [5], 0.352; in test [6], 0.12. For the same compound, the composite z-score is -0.0114 in test [7]; 0.156 in [9]; -0.291 in [10]; -0.556 in test [11]; -0.0973 in [15]; -0.159 in test [17]. In addition, the composite z-score in test [18] was 0.0713; in [19] it was -0.124; in [20] it was -0.0685. Moreover, the z-score in test [8] is -0.116 (inactive); in test [12], 0.141 (inactive); in [13] it was 0.234 (inactive); in test [14], 0.33 (inactive); in test [16], 0.454 (inactive).

On to `COc1ccc(COC(=O)NN=C2C[C@@H](O)[C@@H](O)[C@@H]3[C@@H]4C(=O)N(Cc5ccccc5)C(=O)[C@@H]4CC[C@@H]23)cc1`, for which the composite z-score in test [1] is -0.512; in test [2], -0.0209; in test [3], -0.0286; in [4], 0.291; in test [5] it was 0.383; in test [6] it was -0.271. The composite z-score in [7] was -0.214; in test [9], 0.268; in test [10], 0.0183; in test [11], 0.166; in [15], 0.105; in test [17], -0.0873. Further, the composite z-score in test [18] is 0.123; in test [19] it was 0.724; in test [20], -0.0868. The z-score in test [8] was 0.364 (inactive); in test [12], 0.712 (inactive); in [13], 0.304 (inactive); in [14], -0.0766 (inactive); in test [16], 0.555 (inactive).

On to `CCOC(=O)NN=C1C[C@@H](O)[C@@H](O)[C@@H]2[C@@H]3C(=O)N(CC)C(=O)[C@@H]3CC[C@H]12`, for which the composite z-score in test [1] was -0.431; in test [2], 0.36; in test [3] it was -0.1; in [4], 0.389; in test [5] it was 0.384; in [6], -0.313. For the same compound, the composite z-score was 0.539 in test [7]; 0.007 in [9]; -0.153 in [10]; -0.0481 in test [11]; 0.458 in test [15]; -0.25 in test [17]. Moreover, the composite z-score in [18] is 0.583; in test [19], -0.387; in test [20] it was -0.034. Moreover, the z-score in test [8] is -0.323 (inactive); in test [12], 0.213 (inactive); in [13], 0.324 (inactive); in test [14], 0.71 (inactive); in test [16], 0.312 (inactive).
